From PubChem BioAssay (NCI)
This is part of a sample that, as a whole, favours compounds with a hit. Of some 83,000 tested, about 20% had one in any assay.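 Activity criterion: percent growth below 10, measured after cells in 96-well plates were exposed to a single compound concentration for 48 hours.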 Unmarked numbers belong to inactive results. Activity calls are given as the source filed them.

System: SF-268 CNS
Assay: NCI-60 one-dose screen, 48 h (100 = growth as untreated, 0 = no growth, -100 = all killed)
Details: 10 µM unless noted

Going from `N#CC1=C(N)Oc2c(c(N)nn2-c2ccccc2)C1c1ccc(Cl)cc1Cl` (stereo unspecified) to `N#CC1=C(N)Oc2c(sc3c(F)cccc23)C1c1ccc(Cl)cc1` (stereo unspecified), the growth falls from 92% to 45.3%.

Compared with `C=C(C)[C@@H]1CC[C@]2(C=O)CC[C@]3(C)[C@H](CC[C@@H]4[C@@]5(C)C/C(=C/c6cccnc6)C(=O)C(C)(C)[C@@H]5CC[C@]43C)[C@@H]12`, `C=C(C)[C@@H]1CC[C@]2(/C=N/Nc3ccncc3)CC[C@]3(C)[C@H](CC[C@@H]4[C@@]5(C)CCCNC(C)(C)[C@@H]5CC[C@]43C)[C@@H]12` is higher in growth: 85.8% for the first, 97.2% for the second.

First: C=C(C)[C@@H]1CC[C@]2(C(=O)N3CCN(CC)CC3)CC[C@]3(C)[C@H](CC[C@@H]4[C@@](C)(CCC(=O)N5CCN(CC)CC5)[C@H](C(=C)C)CC[C@]43C)[C@@H]12
Second: CCN1CCN(C(=O)[C@]23CCC(C)(C)C[C@H]2C2=CC[C@@H]4[C@@]5(C)CC/C(=N/O)C(C)(C)[C@@H]5CC[C@@]4(C)[C@]2(C)CC3)CC1
The growth of the first is higher: 76.9% for the first, 67.2% for the second.

First: O=C1c2cccc3cccc(c23)C(=O)N1CC#Cc1ccc2c3c(cccc13)C(=O)N(CCN1CCNCC1)C2=O
Second: Cc1ccnc2c(OCc3ccccc3)cccc12
The growth of the first is higher: 93.8% for the first, 92.5% for the second.

Going from `C=CC(=O)N[C@H](Cc1ccc(-c2cc(Cl)cc(Cl)c2)cc1)[C@H](O)[C@@H](O)C(=O)O` to `C=COCCCCCCCCCCCCCCCCCC`, the growth falls from 102% to 101%.

In the case of `COc1cc2ncnc(Nc3ccc(Oc4ccnc(C)c4)c(C)c3)c2cc1NC(=O)CC1CCSS1` (stereo unspecified), the growth is reported as -53.2% (active).
